Assay outcomes (PubChem BioAssay)
The sample as a whole holds a higher share of hits than the screen did.
ERK EGF inh = blocks ERK signaling stimulated by EGF. actives 0.41% (n = 130,000). Potency, µM (highest dose often 11.5 µM), inactives show top-dose activity change, negative = inhibition, most hits filed as inhibitors. HEK293-V1b, EGF-stimulated phospho-ERK AlphaScreen; active = well fitted inhibition curve with a large enough effect;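 note: plate controls were stimulated vehicle wells for no effect and unstimulated vehicle basal for full effect; nearly all actives have a fitted effect of over 55% in size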
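After overnight plating in 1% FBS, HEK293-V1b cells received test compound for half an hour, then a 5 min pulse of EGF (25 nM); ERK phosphorylation in lysates was read by bead-based AlphaScreen.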
An asterisk follows results filed as active; [ ] = another dose, or the depositor's remark. Potency is the fitted concentration of half-maximal effect.

How did COc1ccc(/C=C2\SC(=O)N(CC(=O)NCCC(C)C)C2=O)cc1OC do in these assays?
ERK EGF inh: 1.5%[57.5 µM]

Results for CCOC(=O)C1=C(O)C(=O)N(c2ccccc2)C1c1cccc([N+](=O)[O-])c1 (centres undefined) ?
ERK EGF inh: 10.5%[57.5 µM]

How did O=C(c1cc(COc2ccc3ncccc3c2)on1)N1CCCCCC1 do in these assays?
ERK EGF inh: -2.0%

How did CCN(CC)c1ccc(N=Nc2ncn[nH]2)cc1 do in these assays?
ERK EGF inh: 7.0%

Results for C[C@H]1/C=C\CC(=O)NCc2cccc(c2)CNC(=O)N[C@H]1c1ccccc1 ?
ERK EGF inh: 0.2%

What do the screens show for `CCCCCC1=C2CNC(CCC)(C(=O)OC)C=C2C(C)C1=O` (centres undefined)?
ERK EGF inh: 22.0%

Results for Cc1cccc(Nc2ncnc3nc[nH]c23)c1 ?
ERK EGF inh: 28.2µM*

How did COc1cc(/C=C2/C(=O)NN(c3cccc(C)c3)C2=O)cc([N+](=O)[O-])c1O do in these assays?
ERK EGF inh: -4.1%

Results for CCN(CC)c1ccc(/C=N/N2C(=O)c3ccccc3C2=O)c(O)c1 ?
ERK EGF inh: 15.3%

How did CC(=O)Nc1ccc(Nc2nc(C)c([N+](=O)[O-])c(Nc3ccccc3)n2)cc1 do in these assays?
ERK EGF inh: 31.6µM*

Results for Cc1ccc(C)n1-c1ccccc1N1CCCCC1 ?
ERK EGF inh: -1.5%

What do the screens show for `CCC(=O)Nc1ccc(Nc2nc(C)c([N+](=O)[O-])c(Nc3ccc(NC(=O)CC)cc3)n2)cc1`?
ERK EGF inh: -1.5%

How did CCc1cc2c(=O)c(-c3ccc4c(c3)OCCO4)coc2cc1OS(C)(=O)=O do in these assays?
ERK EGF inh: -2.1%

Results for COc1cccc(CS(=O)(=O)c2nnnn2CC(C)C)c1 ?
ERK EGF inh: -11.8%

Results for O=C(c1cccc(F)c1)N1CCC2(CCN(Cc3ccccc3)CC2)CC1 ?
ERK EGF inh: 9.3%

How did Cc1ccc2ncnc(Nc3cccc(C(=O)O)c3)c2c1 do in these assays?
ERK EGF inh: -3.3%[57.5 µM]

Results for Cc1c(C)n(CC(O)CNc2ccccc2)c2ccccc12 (centres undefined) ?
ERK EGF inh: 6.2%

How did O=C(N/N=C/c1cn(-c2ccccc2)nc1-c1cccnc1)c1cccnc1 do in these assays?
ERK EGF inh: -1.6%

What do the screens show for `NCCC[C@@H](CC(=O)N[C@@H]1CCNC[C@H]1C(=O)N[C@H](CC(=O)N[C@@H](CCC(=O)O)CC(=O)O)Cc1ccccc1)NC(=O)C[C@H](CO)NC(=O)[C@@H]1CCCC[C@H]1N`?
ERK EGF inh: -17.4%

How did COc1ccc(-c2[nH]nc3oc(=O)c(CCO)c(C)c23)cc1 do in these assays?
ERK EGF inh: 15.8µM*

How did CSC(SC)=C(C#N)C(=O)c1ccccc1 do in these assays?
ERK EGF inh: 25.1µM*

What do the screens show for `COC(=O)C1=C(C)NC(C)=C([N+](=O)[O-])[C@@H]1c1ccccc1C(F)(F)F`?
ERK EGF inh: -7.1%

What do the screens show for `O=C(O)c1ccc(/C=N/N2CCN(Cc3ccc(Cl)cc3)CC2)cc1`?
ERK EGF inh: -0.9%

What do the screens show for `COc1cc2ncnc(NCCCN3CCOCC3)c2cc1OC`?
ERK EGF inh: 13.9%[57.5 µM]

How did O=C(NCC1CCCO1)/C(=C\c1ccco1)NC(=O)c1ccc(Cl)cc1 (centres undefined) do in these assays?
ERK EGF inh: 7.8%

Results for CC(=O)c1ccc(NC(=O)COC(=O)c2ccccc2N=Nc2ccc(N(C)C)cc2)cc1 ?
ERK EGF inh: 28.1%

Results for CN(C)c1ccc(C(=O)c2ccc(O)cc2O)cc1 ?
ERK EGF inh: -1.2%

What do the screens show for `COc1ccc2c(c1)[nH]c1c(=O)n(Cc3ccncc3)cnc12`?
ERK EGF inh: 6.5%[57.5 µM]

How did CCN(CC)c1ncnc2scc(C3COc4ccccc4O3)c12 (centres undefined) do in these assays?
ERK EGF inh: 0.4%

How did CN=C1S/C(=C\c2ccc(N3CCOCC3)cc2C)C(=O)N1C do in these assays?
ERK EGF inh: 0.3%

What do the screens show for `O=C1C(Cl)=C(NCCN2CCCCC2)C(=O)c2ccccc21`?
ERK EGF inh: 5.3%

Results for COC(=O)[C@H](COC(C)(C)C)NC(=O)O[C@H]1C(=O)c2cc(OC)ccc2O[C@@H]1c1ccc(OC)c(Br)c1 ?
ERK EGF inh: -4.2%

How did CC(C)NC(=O)N1CC[C@@]2(CCCN(C(=O)c3csnn3)C2)C1 do in these assays?
ERK EGF inh: 1.3%

Results for O=S(=O)(c1cccc(NC(=S)N2CCN(c3cccc(Cl)c3)CC2)c1)C(F)F ?
ERK EGF inh: 25.1µM*

What do the screens show for `CN(C)CCCSc1ccccc1NC(=O)/C=C\c1ccccc1`?
ERK EGF inh: -4.6%

Results for COc1ccccc1CNc1ncncc1-c1ccccc1C ?
ERK EGF inh: 8.2%

What do the screens show for `CCN(CC)c1ccc(/C=N/N2CCN(Cc3ccc(Cl)cc3)CC2)c(O)c1`?
ERK EGF inh: 14.1µM*

Results for COc1ccc2nc(N=Nc3ccc(O)c4ccccc34)sc2c1 ?
ERK EGF inh: 7.08µM*

Results for COC(=O)c1nnc(SC)nc1C(=O)OC ?
ERK EGF inh: -6.4%

Results for C=CCC(C)(O)c1cccs1 (centres undefined) ?
ERK EGF inh: -5.2%
